Unmarked numbers belong to inactive results. Results filed as inconclusive are left out. The source made the active and inactive calls. Unless noted, calls come from the whole dose curve; as a rule, active = well fitted curve in the direction sought with a large enough effect; inconclusive = small, poorly fitted or top-dose-only effect, or another doubt; inactive = no such curve, though single readings can be large; an effect the other way counts as inactive or inconclusive.

The nature of experiment [1]: Cellular Toxicity (caspase-3) HepG2 (AID 654).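 Note: cells exposed to compound for 16 hours before reading; 0% = DMSO alone and 100% = caspase signal from 100 µM tamoxifen.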 A digest of the protocol:
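HepG2 cells (1500/well) were treated 16 h at 37 °C in complete medium, then caspase 3/7 activity was read by Caspase-Glo luminescence. Data were normalized to DMSO and 100 uM tamoxifen; AC50 came from Hill-equation fits of qHTS concentration-response.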

Experiment [2] can be described thus: Cellular Toxicity (caspase-3) MRC-5 (AID 659).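 Note: 0% = DMSO basal and 100% = 10 µM staurosporine.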 The gist of the method: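 Concentration-dependent caspase 3/7 activation is measured in human normal lung fibroblasts (MRC-5) following 16-hour treatment. AC50 values come from standard Hill-equation modeling of luminescence normalized to DMSO and 10 uM staurosporine.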
Experiment [3] is described as follows: Cellular Toxicity (caspase-3) Mesangial (AID 660).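 Note: cells exposed to compound for 16 h before the caspase read.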 The gist of the method: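 Human renal glomerular mesangial cells, 1000/well, 5 h at 37 C before 16 h compound treatment. Caspase-Glo 3/7 luminescence after 20 min; normalized to DMSO and 100 uM tamoxifen, AC50 from Hill fit.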
A short description of experiment [4]: Cellular Toxicity (caspase-3) Hek293 (AID 664).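 Note: cells exposed to compound for 16 h at 37 °C before readout.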 The conditions noted are these: HEK293 caspase-3 activation, DMSO = 0%, 100 µM tamoxifen = 100%; at 92.2 µM (top of the series). The gist of the method:
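HEK293 cells in complete medium treated 16 h at 37 °C, then Caspase-Glo 3/7 luminescence read after 20 min at room temperature. Normalized to DMSO and 100 uM tamoxifen; AC50 from Hill fit of concentration-response.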

A short description of experiment [5]: Cellular Toxicity (caspase-3) NIH 3T3 (AID 666).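 Note: caspase signal read after 16 h compound exposure; 0% = DMSO basal and 100% = 100 µM tamoxifen stimulation.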 A digest of the protocol:
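Mouse NIH 3T3 fibroblasts (1000/well) treated 16 h at 37 C; caspase-3/7 activity measured by Caspase-Glo 3/7 luminescence after 20 min. Normalized to DMSO and 100 uM tamoxifen; AC50 from Hill fits.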

Experiment [6] in a line: Cell Viability - LYMP1-003 - Assay at 40 hr (AID 964). Note: % is set by controls: 0 for no effect and ±100 for the full control effect; nearly all actives have a fitted effect of over 60% in size. A digest of the protocol: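 LYMP1-003 human lymphoblastoid cells, 2500/well, preincubated 5 h at 37 C, then treated with compound for 40 h at 37 C. Intracellular ATP read by CellTiter-Glo luminescence after 30 min at room temperature; AC50 from Hill-equation fits.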
Experiment [7] can be described thus: Cell Viability - LYMP2-004 (AID 966).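 Note: plate controls were DMSO only for no effect and tetraoctylammonium bromide control for full effect; nearly all actives have a fitted effect of over 65% in size.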 The gist of the method:
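Lymphoblastoid LYMP2-004 cells, 2500 per well, were preincubated for 5 hr and then treated with compound for 24 h at 37 C in complete medium. Viability was read as cellular ATP by CellTiter-Glo luminescence, and AC50 values were taken from Hill fits to concentration-response data.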

Experiment [8] can be described thus: Cell Viability - LYMP2-009 (AID 968).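 Note: 0% = DMSO alone and the full-kill end = tetraoctylammonium bromide at 92 µM; nearly all actives have a fitted effect of over 55% in size.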
Experiment [9] in a line: Cell Viability - LYMP2-017 (AID 972). Note: % is set by controls: 0 for no effect and ±100 for the full control effect; nearly all actives have a fitted effect of over 55% in size. A digest of the protocol: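 LYMP2-017 human lymphoblastoid cells (2500/well) settled 5 hr at 37 C, then exposed to compound 24 hr at 37 C in complete medium. Viability taken as intracellular ATP by CellTiter-Glo luminescence after 30 min at RT; AC50 from Hill fits.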
Experiment [10] is described as follows: Cell Viability - LYMP2-026 (AID 989). Note: % is set by controls: 0 for no effect and ±100 for the full control effect; nearly all actives have a fitted effect of over 50% in size. A digest of the protocol:
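Human lymphoblastoid LYMP2-026 cells, 2500/well, exposed to compound 24 h at 37 C in complete medium. Viability as intracellular ATP by CellTiter-Glo luminescence; AC50 from Hill fits of qHTS concentration-response.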

Experiment [11] concerns the target Vitamin D3 receptor (Homo sapiens) (UniProt P11473). Description: qHTS assay for small molecule agonists of vitamin D receptor signaling (AID 588543; calls by dose curve;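 note: 0% = DMSO basal and 100% = reference agonist control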). The gist of the method:
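VDR-UAS-bla HEK293T cells, 2000/well, 2% charcoal-stripped FBS; compound titration 16 h at 37 C; CCF4 beta-lactamase ratio read. Normalized to 50 nM 1-alpha,25-dihydroxyvitamin D3 (100%) and DMSO; Hill fit gives EC50, efficacy.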
For orientation: Quantitative high-throughput screening tests each substance at several concentrations.

The nature of experiment [12]: qHTS assay for small molecule activators of the p53 signaling pathway (AID 651743; active = well fitted activation curve with a large enough effect in the signal ratio, not every such curve was filed as active; the % refers to the signal ratio; note: % of control where 0% means no effect). As to conditions: HCT-116 p53RE-bla, beta-lactamase FRET ratio, 16 h; activation: active compounds read high. The gist of the method:
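Read-out is fluorescence intensity from the LiveBLAzer B/G FRET substrate, added for 2 hours at room temperature after HCT-116 p53RE-bla cells had been incubated with compounds for 16 hours at 37 C.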

Experiment [13] is described as follows: qHTS assay for small molecule disruptors of the mitochondrial membrane potential - 1 hr assay (AID 651754; calls by dose curve; note: nearly all actives have a fitted effect of over 35% in size; note: potency is the fitted concentration of half-maximal effect). The gist of the method:
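HepG2 cells, attached overnight, were exposed to compound for 1 hr at 37C, then stained 30 min with a potentiometric dye. Ratio of red aggregate (590nm) to green monomer (535nm) fluorescence reports membrane potential; collapse shifts signal toward green.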

Experiment [14] is described as follows: qHTS assay for small molecule agonists of the antioxidant response element (ARE) signaling pathway measured by Nrf2-dependant transcriptional activity (AID 720636; active = well fitted curve in the direction sought with a large enough effect in the repeat runs; an effect the other way counts as inactive or inconclusive;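 note: HepG2 cells with an ARE-driven luciferase reporter; % of control where 0% means no effect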). The gist of the method:
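Reporter gene assay, HepG2 ARE-luc: 16 hr compound, 37 C, 5% CO2; read-out luciferase luminescence.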

The nature of experiment [15]: Cell Viability - HUV-EC-C (AID 542). Note: % is set by controls: 0 for no effect and ±100 for the full control effect; nearly all actives have a fitted effect of over 35% in size. A digest of the protocol:
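HUV-EC-C human vascular endothelial cells, 1000/well, exposed to compound for 40 hr at 37 °C in complete medium. Intracellular ATP was read by CellTiter-Glo luminescence. AC50 came from Hill-equation fits of concentration-response data.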

Experiment [16] in a line: Cell Viability - LYMP2-011 (AID 969).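 Note: 0% = DMSO only and full inhibition = 92 µM tetraoctylammonium bromide; nearly all actives have a fitted effect of over 60% in size.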 The gist of the method:
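2500 cells/well in complete medium, compound-treated 24 h at 37 C. Viability read as intracellular ATP by CellTiter-Glo luminescence after 30 min at room temperature. AC50 from Hill fits of qHTS concentration-response data.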

A short description of experiment [17]: Cell Viability - LYMP2-025 (AID 976).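 Note: plate controls were DMSO only for no effect and tetraoctylammonium bromide control for full effect.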 The gist of the method: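 Human lymphoblastoid LYMP2-025 cells, 2500/well, exposed 24 h at 37 C in complete medium in 1536-well qHTS. Viability as cellular ATP by CellTiter-Glo luminescence; AC50 from Hill fits of concentration-response data.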
For experiment [18], the target named is Nuclear receptor ROR-gamma (Homo sapiens) (UniProt P51449). Description: qHTS assay for small molecule antagonists of the retinoid-related orphan receptor gamma (ROR-gamma) signaling pathway (AID 651802).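 Note: luciferase reporter luminescence driven by ROR response element; % is set by controls: 0 for no effect and ±100 for the full control effect; nearly all actives have a fitted effect of over 60% in size.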 The gist of the method: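 CHO cells with TET-inducible ROR-gamma and RORE-luciferase reporter, dosed then doxycycline-induced. After 16 h at 37C, One-Glo luminescence read; decreased signal indicates antagonism.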

The nature of experiment [19]: qHTS assay for small molecule agonists of the antioxidant response element (ARE) signaling pathway measured by Nrf2-dependant transcriptional activity - cell viability counter screen (AID 720653; active = well fitted curve in the direction sought with a large enough effect in the repeat runs; an effect the other way counts as inactive or inconclusive; note: % is set by controls: 0 for no effect and ±100 for the full control effect). The conditions noted are these: ARE-bla HepG2 viability, CellTiter-Glo ATP luminescence, 16 h; active compounds read low. The gist of the method:
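Cytotoxicity counter screen: intracellular ATP quantified by CellTiter-Glo luminescence in the same ARE-bla HepG2 plates, after 16 h compound exposure and a 2 h beta-lactamase substrate step.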

Experiment [20] in a line: MultiTox-Fluor Cytotoxicity Assay - LYMP1-002 - Live Cells (AID 955). Note: % is set by controls: 0 for no effect and ±100 for the full control effect. The gist of the method:
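Human lymphoblastoid LYMP1-002 cells, 2500/well, treated 16 h at 37 C in complete medium. Live-cell protease activity via GF-AFC fluorescence (Ex/Em 405/510) after 60 min reagent incubation; AC50 from Hill fits.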

Sequence of Vitamin D3 receptor (Homo sapiens) (P11473 whole entry, looked up): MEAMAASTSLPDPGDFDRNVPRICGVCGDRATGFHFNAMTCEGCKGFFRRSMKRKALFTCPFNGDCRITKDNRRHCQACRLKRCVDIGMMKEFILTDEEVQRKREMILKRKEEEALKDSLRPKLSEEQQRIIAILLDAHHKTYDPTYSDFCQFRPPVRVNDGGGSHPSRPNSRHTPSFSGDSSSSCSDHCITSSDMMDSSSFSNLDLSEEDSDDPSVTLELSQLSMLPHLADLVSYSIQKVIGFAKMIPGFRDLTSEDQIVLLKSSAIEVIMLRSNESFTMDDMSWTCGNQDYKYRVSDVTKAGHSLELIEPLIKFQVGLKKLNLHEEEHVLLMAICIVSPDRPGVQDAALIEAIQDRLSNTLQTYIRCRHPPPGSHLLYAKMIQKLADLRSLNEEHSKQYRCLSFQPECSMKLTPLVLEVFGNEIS
Sequence of Nuclear receptor ROR-gamma (Homo sapiens) (P51449 whole entry, looked up): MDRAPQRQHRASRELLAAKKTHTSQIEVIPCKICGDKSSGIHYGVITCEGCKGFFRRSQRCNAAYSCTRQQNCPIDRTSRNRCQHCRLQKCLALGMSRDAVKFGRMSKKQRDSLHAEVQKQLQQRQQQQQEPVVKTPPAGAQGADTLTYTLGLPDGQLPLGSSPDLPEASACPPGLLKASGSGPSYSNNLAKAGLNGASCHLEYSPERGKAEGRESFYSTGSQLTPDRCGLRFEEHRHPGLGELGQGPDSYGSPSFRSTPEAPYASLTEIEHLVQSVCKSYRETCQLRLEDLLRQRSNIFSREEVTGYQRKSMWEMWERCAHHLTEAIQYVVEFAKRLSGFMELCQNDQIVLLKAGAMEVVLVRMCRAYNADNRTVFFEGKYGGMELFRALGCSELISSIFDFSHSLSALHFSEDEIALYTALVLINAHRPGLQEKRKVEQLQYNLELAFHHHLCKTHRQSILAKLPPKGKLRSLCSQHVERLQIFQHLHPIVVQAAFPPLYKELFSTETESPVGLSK

Regarding `CCCCCCCCCCCCCl`, the molecule was called inactive in experiment [1], in experiment [2], in experiment [3] and in experiment [11]. Further, the caspase-3 activation in experiment [4] was 2.31%. The Potency entry in [5], in experiment [6], in experiment [7], in experiment [8], in experiment [9] and in [10] was “inactive” throughout. The Potency result in experiment [13] and in experiment [14] was “inactive” each time. Moreover, in experiment [12], the activation is -1.06%.
In the case of `ClCCBr`, the Potency entry in experiment [15], in experiment [5], in experiment [6], in experiment [7], in experiment [8] and in experiment [16] was “inactive” throughout. The Potency result in experiment [9], in experiment [17], in [10], in [13], in experiment [18] and in experiment [14] was “inactive” in each case. Besides, the molecule was called inactive in [2] and in experiment [3]. The caspase-3 activation in experiment [4] was -0.69%. Also, the activation in experiment [12] is 0.777%. For the same molecule, the max response in experiment [19] was -7.21%.
`Cc1cccc(C)c1N`: the molecule was called inactive in [1], in [2] and in [3]. In addition, the caspase-3 activation in experiment [4] was 0.142%. Moreover, the Potency entry in experiment [5], in experiment [6], in [7], in [8], in experiment [16] and in [9] was “inactive” each time. Further, the Potency entry in [17], in experiment [10], in experiment [13], in experiment [18] and in experiment [14] was “inactive” throughout. Further, the activation in experiment [12] was 1.32%. Besides, the max response in experiment [19] is 4.9%.
Take `Cc1ccc(N)c(N)c1`: the Potency entry in experiment [15], in experiment [5], in experiment [10] and in experiment [18] was “inactive” in each case. Moreover, the call in experiment [1], in [2], in experiment [20] and in experiment [11] was inactive. For the same molecule, the caspase-3 activation in experiment [4] was 8.54%. Further, the activation in [12] was -0.898%. The max response in experiment [19] was -6.6%.
For the molecule `CCCCOC(=O)c1ccccc1N`, the molecule was called inactive in experiment [1], in experiment [2], in experiment [3] and in [11]. For the same molecule, in experiment [4], the caspase-3 activation is 0.422%. The Potency result in experiment [6], in experiment [7], in experiment [8], in [16], in experiment [9] and in experiment [17] was “inactive” in each case. Also, the Potency entry in [10], in experiment [13], in [18] and in [14] was “inactive” each time. In [19], the max response was 4.85%.
As for `Oc1c(Cl)cccc1Cl`, the call in experiment [1], in experiment [3], in experiment [20] and in experiment [11] was inactive. Besides, the caspase-3 activation in experiment [4] was 1.84%. In addition, the Potency result in experiment [5], in experiment [6], in experiment [7], in [8], in experiment [16] and in [10] was “inactive” throughout. Further, the Potency result in [13], in [18] and in experiment [14] was “inactive” each time. For the same molecule, the max response in experiment [19] was 9.38%.
For the molecule `Oc1ccc(Cl)c(Cl)c1`, the Potency entry in [15], in experiment [5], in experiment [6], in [7], in experiment [8] and in experiment [16] was “inactive” throughout. In addition, the Potency result in experiment [9], in experiment [17] and in experiment [14] was “inactive” each time. Further, the call in [1], in experiment [2], in experiment [3], in experiment [20] and in experiment [11] was inactive. The caspase-3 activation in [4] was 0.945%. Further, the activation in [12] is 2.18%. Moreover, the Potency in [13] is 33.5 µM (active). Besides, in experiment [19], the max response is -2.38%.
